In PubChem BioAssay AID651784 (National Center for Advancing Translational Sciences (NCATS), 2012):
Records with an inconclusive call do not appear. Active and inactive are the calls of the source. Calls follow the shape of the dose curve; as a rule, active = well fitted inhibition curve with a large enough effect; inconclusive = small, poorly fitted or top-dose-only effect; inactive = no such curve, though single readings can be large or run the other way.

experiment: Acumen qHTS Assay for Inhibitors of the mTORC1 Signaling Pathway in MEF (Tsc2-/-, p53-/-) Cells: Hit Validation; settings: Acumen imaging; activity change, negative = inhibition: at 37.3 µM (top of the series); also: nearly all actives have a fitted effect of over 65% in size
Excerpt: The mammalian target of rapamycin (mTOR) is an intracellular serine/threonine kinase Aberrant regulation of mTOR signaling plays a causative role in a number of human diseases, including cancer, benign tumors such as lymphangioleiomyomatosis (LAM) and Tuberous Sclerosis Complex (TSC), and metabolic diseases such as diabetes and obesity. This project aims to identify inhibitors of ribosomal protein S6 (rpS6) phosphorylation. The phosphorylation of rpS6 is a key event downstream of mTOR activation. The assay uses a phospho-specific antibody of phospho-rpS6 to detect inhibitors of mTOR activation. Mutations in the Tsc1 and Tsc2 genes are the underlying genetic lesions responsible for TSC, causing constitutive activation of the mTORC1 pathway and leading to profound effects on cell metabolism. Aberrant metabolism in cancer has recently received significant attention as a target to develop therapeutic agents in the treatment of cancer.1 As Tsc2-/- cells have lost the ability to respond to energy and growth factor deprivation, these cells are unable to properly down regulate cellular biosynthetic processes in response to metabolic stress, and are thus extremely sensitive to glucose deprivation-induced death.2 A central goal of this project is to explore the unique cell survival and metabolic properties of cells with Tsc1 or Tsc2 by screening for compounds that selectively target the Tsc2-/- MEFs by screening both Tsc2-/- and WT MEF cell lines. We hope to better understand these aspects of TSC physiology in order to exploit them for therapeutic benefit.
NIH Molecular Libraries Probe Production Centers Network [MLPCN]
NIH Chemical Genomics Center [NCGC]
Assay Submitter (PI): Blenis, John; Harvard University
For quantitative high throughput analysis of mTORC1 signaling, we developed a cell-based assay for immuno-fluorescence based detection of rpS6 phosphorylation on the Acumen Explorer that will be used a platform for the primary small molecule screen. Mouse embryonic fibroblasts (MEFs) are cultured in 1536-well plates using DMEM + 10% FBS. Twenty-four hrs after plating, test compounds (solubilized in DMSO) are delivered and incubated with the cells for 24 hrs at 37 degree Celsius. Following the incubation, media with compound is aspirated and the cells are fixed in 4% paraformaldehyde (PFA) containing PBS + 0.2% TX-100. Next, PFA is aspirated, cells are washed two times with PBS plus 0.2% TX-100 and the cells are blocked for 1 hr at room temperature (blocking buffer: LiCOR Blocking Buffer plus 0.2% TX-100). This is followed by aspiration and staining with Alexa-488 conjugated-phospho-rpS6 Ser235/236 antibody for 2 hours at room temperature (Cell Signaling Technology # 4803, 1:50 dilution in blocking buffer). Cells are washed two times with PBS plus 0.2% TX-100, and stained with 10 uM propidium iodide (PI) for 20-25 minutes for cell number measurement (1:500 dilution of Hoescht staining is also added for IN Cell imaging). The plates are scanned on the Acumen Explorer laser scanning instrument (TTP Labtech) using the 488nm laser for simultaneous excitation of the Alexa-488 and PI. […] Fluorescence emission from the PI stain is selected using a 575-640 nm band pass filter. The normalized phospho-S6 staining is calculated as the ratio of the integrated Alexa 488 intensity divided by the integrated PI intensity for the single concentration rapamycin control (7.5 nM) and DMSO columns. […] Inhibition of the pathway is defined based on the normalized phospho-S6 intensity in rapamycin treated cells. Active cells are defined as those with a normalized phospho-S6 staining above this threshold, and each treatment is reported as the % positive cells in the well, where thresholds are defined by selecting wells with the highest and lowest signal and differentiating between the % non-active and % active populations. In addition to the pathway specific phospho-S6 endpoint, the number of PI stained cells from the Acumen is recorded as a measure of cell viability. […]
Potency is read from the fitted curve at half-maximal effect.

With `Cc1ccc(CS(=O)(=O)c2ncc(Cl)c(C(=O)Nc3nnc(C(C)C)s3)n2)cc1` the Potency was 5.85 µM (active).
For `CCC1=Nc2cc(C(=O)NC3CCC(C)CC3)ccc2Sc2ccc(C)cc21` (stereo not given), the Potency was 1.47 µM (active).
With `COc1ccc(CCN2C(=O)c3[nH]nc(-c4ccccc4O)c3C2c2cccc(OC)c2)cc1` (stereo not given) the Potency was 5.85 µM (active).
In the case of `CCCN(c1ccccc1CC)S(=O)(=O)c1ccc2c(c1)CC(C)N2C(=O)C1CC1` (stereo not given), the Potency is reported as 0.521 µM (active).
In the case of `CCSc1ccccc1C(=O)Nc1ccc(-c2nc3ccccc3s2)c(O)c1`, the Potency is reported as 13.1 µM (active).
For `CC(C)CCNC(=O)C(=O)Nc1c2c(nn1-c1ccc(Cl)cc1)CSC2`, the Potency was 5.85 µM (active).
For `CC1CCCN(CCCNC(=O)c2ccc3c(c2)N(Cc2ccc(Cl)cc2)C(=O)c2ccccc2S3(=O)=O)C1` (stereo not given), the Potency was 13.1 µM (active).
In the case of `CCNC(=O)c1c(NC(=O)c2nc(S(=O)(=O)CC)ncc2Cl)sc2c1CCCC2`, the Potency is reported as 1.31 µM (active).

In order of rising activity change, negative = inhibition:
1. CCN(CCCNC(=O)c1cc2c(=O)[nH]c3ccc(C)cc3c2s1)Cc1ccccc1  -139%
2. CC1CCN(S(=O)(=O)c2ccc(C(=O)Nc3sc4c(c3C(N)=O)CC(C)(C)NC4(C)C)cc2)CC1  -107%
3. CCCCN(CCCNC(=O)c1cc(Nc2cccc(SC)c2)nc2ccccc12)Cc1ccccc1  -95.1%
4. O=C(Cn1c(=O)n(Cc2ccc3c(c2)OCO3)c(=O)c2ccc(C(=O)NC3CCCCC3)cc21)Nc1ccccc1F  -94.5%
5. Cc1ccccc1CS(=O)(=O)c1ncc(Cl)c(C(=O)Nc2nnc(C(C)C)s2)n1  -92.9%
6. Cc1ccc(C)c(NC(=O)c2nc(S(=O)(=O)Cc3ccc(F)cc3)ncc2Cl)c1  -90.5%
7. C=CCc1c(C)nc2nc(SCC(=O)Nc3ccc(C)c(C)c3)nn2c1C  -88.7%
8. CCOc1ccc(S(=O)(=O)N(C(C)=O)c2ccc3oc(C)c(C(=O)OC)c3c2)cc1  -69.9%
9. COc1ccc(C2Sc3ccccc3NC3=C2C(=O)c2ccccc23)c(OC)c1OC (stereo not given)  -65.9%
10. Cc1ccc(NC(=O)CSc2nc(=O)cc(N)n2CCc2ccccc2)cc1  -30%
11. CCn1c(=O)sc2cc(NS(=O)(=O)c3ccc(F)c(C)c3)ccc21  -28.9%
12. CCc1ccc(NC(=O)Cn2nc(C(F)(F)F)c3c2CCCC3)cc1  -28%
13. CCOc1ccc(CCNCc2c(C(=O)O)n(Cc3ccc(C)cc3)c3cc(OC)ccc23)cc1  -26.5%
14. Cc1ccc2occ(CC(=O)Nc3ccc(Cl)c(C(F)(F)F)c3)c2c1  -19.2%
15. CC1CCCN(CCCNC(=O)c2cc3c(Cl)nc4ccccc4c3s2)C1 (stereo not given)  -16.9%
16. COc1ccc(S(=O)(=O)N(Cc2nc(-c3cccc(C)c3)no2)C2CCCCC2)cc1  -16.2%
17. CCCCN(C)C(=O)CSc1c2c(nc3ccc(Cl)cc13)CCCC2  -13.3%
18. Cc1ccc(CN(Cc2cccn2-c2nnc(N3CCCC3=O)s2)C(=O)Nc2ccccc2C(F)(F)F)cc1  -12.7%
19. COc1ccc(N2CCN(C(=O)C3CCN(Cc4nc(-c5ccc(Cl)cc5)oc4C)CC3)CC2)cc1  -10.9%
20. CC(C)Oc1ccc(CNC(=O)c2ccc3nc(SCc4ccc(F)cc4)n(C)c3c2)cc1  -8.96%
21. Cc1cccc(Nc2nnc(-c3ccc(C)c(S(=O)(=O)N4CCN(C)CC4)c3)c3ccccc23)c1  -6.53%
22. NC(=O)c1ccc(-c2nc(-c3ccc4c(c3)OCO4)c(-c3ccccn3)[nH]2)cc1  -5.7%
23. CCOC(=O)C1CCN(C(=O)CSc2c3c(nc4ccc(Cl)cc24)CCCC3)CC1  -5.08%
24. Cc1nnc(C(=O)NC(C)(C)c2nc(C(=O)NCc3ccc(F)cc3)c(O)c(=O)n2C)o1  -4.28%
25. CCc1ccc(S(=O)(=O)c2nnn(-c3ccc(F)cc3)c2N)cc1  -3.55%
26. O=C(Nc1cccc(NC(=O)c2ccccc2Cl)c1)c1cccc(Br)c1  -1.41%
27. COc1ccccc1NC(=O)c1sc(-c2ccc(Cl)cc2)cc1N  1.3%
28. COc1ccc(NC(=O)CSc2nc3ccccc3nc2N2CCC(C)CC2)cc1  6.7%
29. CCc1ccc(OCC(=O)Nc2ccc3oc(-c4ccc(OC)cc4)nc3c2)cc1  7.33%
30. CCC(Sc1nncn2c1cc1oc(C)cc12)C(=O)Nc1ccc(F)cc1 (stereo not given)  12.3%
31. COc1ccc(CCCc2nnc(SCC(=O)Nc3ccc(OC)cc3)o2)cc1  14%
32. CCc1ccccc1NC(=O)CSCc1cnn(-c2ccccc2)c1-n1cccc1  14.7%
